Reference: PubChem BioAssay AID686979 (National Center for Advancing Translational Sciences (NCATS), 2013)
The campaign covered roughly 420,000 compounds. About 50,000 (12%) were called active. Inconclusive results (about 26%) are left out. Only a selection was taken, and actives are over-represented in it overall. Unmarked numbers belong to inactive results. Calls follow the shape of the dose curve; as a rule, active = well fitted inhibition curve with a large enough effect; inconclusive = small, poorly fitted or top-dose-only effect; inactive = flat fitted curve, though single readings scatter.

test: qHTS for Inhibitors of human tyrosyl-DNA phosphodiesterase 1 (TDP1): qHTS in cells in presence of CPT; conditions: chicken DT40 Tdp1-/-;hTDP1 cells + 20 nM CPT, ATP luminescence, 48 h; series mostly up to 46.2 µM; activity change, negative = growth inhibition: at the top concentration; also: nearly all actives have a fitted effect of over 55% in size
In short: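 Cell growth measured by CellTiter-Glo luminescence after a minimum 48 h, 37 C compound exposure with 20 nM CPT in Tdp1-knockout DT40 cells stably expressing hTDP1, seeded 400/well; qHTS titration format.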
% is scaled to controls: 0 for no effect and ±100 for the full control effect; potency is read from the fitted curve at half-maximal effect.

SMILES	activity change, negative = growth inhibition	Potency
COC(=O)c1sc(NC(=O)COC(=O)C2CCC2)c(C(=O)OC)c1C	-9.82%	
COc1ccccc1OCCNC(=O)C(CCSC)NC(=O)COc1ccccc1 (stereo not given)	-15.4%	
CCOC(=O)C1=CN(Cc2ccc(Br)cc2)S(=O)(=O)NC1C (stereo not given)	-10.2%	
CC1CN(C(=O)CCC(=O)NCc2cccnc2)c2ccccc2O1 (stereo not given)	-11.9%	
Cn1cc(CCC(=O)NC2CC2)c2ccccc21	-1.11%	
C=Cc1ccc(C(=O)N2CCCC(CCC(=O)N3CCN(c4ccccn4)CC3)C2)cc1 (stereo not given)	-17.8%	
Cn1nccc1C(=O)NCC1CCC2(CCN(Cc3c(O)ccc4ccccc34)CC2)O1 (stereo not given)	-24.3%	
C=CCNC(=O)COc1coc(CN2CCN(Cc3ccccc3)CC2)cc1=O	2.71%	
COc1ccc(OCC(=O)Nc2cc(C)c(Cl)cc2OC)c([N+](=O)[O-])c1	-1.34%	
CN(C(=O)C1CCN(c2ncnc3c2nc2n3CCCCC2)CC1)C1CCCCC1		20.6 µM (active)
O=C(Nc1cccc(C(F)(F)F)c1)c1cnccn1	0.881%	
CCc1ccc(NC(=O)CN2CCC(C(=O)c3ccc(OC)cc3)CC2)cc1		5.8 µM (active)
COCCN1C(=O)N[C@@H](CCc2ccccc2)[C@H](C(C)=O)[C@H]1C	-26.2%	
c1ccc(C2=Nc3cccc4cccc(c34)N2)cc1		7.31 µM (active)
O=C(CNS(=O)(=O)c1cccc(C(F)(F)F)c1)Nc1ccccc1F	-25%	
Cc1cccc(C(=O)NC(=S)N(C)C2CCCCC2)c1		29.1 µM (active)
O=C(CCc1c[nH]c2ccccc12)NCCOc1ccccc1	0.982%	
O=C1C(=O)N(CCCN2CCOCC2)C(c2ccc([N+](=O)[O-])cc2)/C1=C(\O)c1ccc2c(c1)OCCO2 (stereo not given)	-2.39%	
CC(=O)NCCc1nc2cc(NC(=O)c3ccccc3)ccc2n1C	-18.5%	
Nc1nc(CSc2nnnn2-c2ccccc2)nc(Nc2ccccc2)n1	-16%	
COc1ccc(CCNC(=S)N2CCN(S(=O)(=O)c3ccc(Cl)cc3)CC2)cc1	-3.02%	
CCC(C(=O)N1CCN(S(=O)(=O)c2sc(C(=O)O)c(C)c2C(=O)O)CC1)c1ccccc1 (stereo not given)	-4.51%	
C[C@H](NC(=O)OC(C)(C)C)c1nnc(SCC(N)=O)o1	1.58%	
Cc1noc(C)c1S(=O)(=O)N(C)C[C@H]1Oc2ccc(NC(=O)C3CCCCC3)cc2C(=O)N([C@H](C)CO)C[C@@H]1C	-22%	
CCOC(=O)C1=CCC(c2ccc(F)cc2)N(S(=O)(=O)c2ccc(C)cc2)C1 (stereo not given)		16.4 µM (active)
C[C@@H](NC(=O)OC(C)(C)C)c1nnc(S(=O)(=O)Cc2ccccc2)o1		0.651 µM (active)
Cc1ccc(-n2ncc3c2CCCC3NC(=O)c2cnccn2)cc1C (stereo not given)		20.6 µM (active)
CCCc1c(C)nc2scc(-c3ccc(Cl)cc3)n2c1=O	-12.2%	

SMILES	activity change, negative = growth inhibition	Potency
O=C1CCC(C(=O)N2CCC(O)(c3ccccc3)CC2)CN1CCc1ccccc1 (stereo not given)	-4.28%	
NNC(=O)c1nnn(-c2nonc2N)c1CN1CCCC1	-7.28%	
O=C(Nc1ccc2nc(SCC(=O)N3CCc4ccccc43)sc2c1)c1ccccc1F	-18.9%	
O=C1/C(=C\c2ccccc2Cl)SC(=S)N1CCC(=O)N1CCCc2ccccc21		6.51 µM (active)
CCc1c(O)nc(SCC(=O)N2CCCCC2)n(-c2ccccc2C)c1=O	-14.5%	
Cc1cc(/C=C(/C#N)C(=O)Nc2ccc(Cl)cc2)c(C)n1-c1cccnc1	-22%	
CC1CCCN(S(=O)(=O)c2ccc3[nH]c(=O)cc(C(=O)NCCc4ccc(Cl)cc4)c3c2)C1 (stereo not given)	-1.68%	
COc1cc(CNCc2ccc(OC)c3ccccc23)cc(OC)c1OC		9.2 µM (active)
CCN(CC(=O)Nc1ccc(OC)cc1)C(=O)c1ccc(=O)n(Cc2ccccc2)n1	-13.1%	
O=C1/C(=C/c2ccc3c(c2)OCO3)CCC/C1=C\c1ccc2c(c1)OCO2	-23.1%	
O=C(/C=C/[C@H]1O[C@@H](n2ccc(=O)[nH]c2=O)[C@H](O)[C@@H]1O)NCc1ccccn1	2.63%	
CCn1c(=S)[nH]c2cc(S(=O)(=O)N3CCOCC3)ccc21	13.2%	
Cc1cc2ccccn2c1C(=O)c1cccc(S(=O)(=O)N2CCOCC2)c1		14.6 µM (active)
Cc1cc(OCC(=O)N2CCN(c3ncccn3)CC2)ccc1Cl	-26.2%	
O=C(Cc1c(O)c2ccccc2[nH]c1=O)NCc1ccccc1	1.16%	
CCOC(=O)C(C)n1cnc2c(nnn2-c2cccc(OC)c2)c1=O (stereo not given)	-3.77%	
C=CCn1cc(C(=O)NCc2ccc(Cl)cc2)c(=O)c2cc(S(=O)(=O)N(CC)CC)ccc21		20.6 µM (active)
CC1C(=O)N(Cc2cn(CC3CCCCC3)nn2)CCS(=O)(=O)N1Cc1ccc(-c2cccc(N(C)C)c2)cc1 (stereo not given)		4.61 µM (active)
Cc1oc2ncnc(N3CCCCC3)c2c1C(=O)N1CCN(c2cccc(Cl)c2)CC1		16.4 µM (active)
O=C(Nc1ccc(N2CCOCC2)cc1)c1cccc2c(-c3ccc(F)c(F)c3)coc12	-58.3%	
COc1ccc(-c2nc(CN3CCC(C(=O)NCc4ccccc4)CC3)c(C)o2)cc1OC	-14.1%	
C[C@H](NC(=O)C1CC(=O)N(c2ccc3c(c2)OCO3)C1)C(=O)NCc1ccco1 (stereo not given in full)	5.48%	
O=C(CCCCCN1C(=O)c2cccc3cccc(c23)C1=O)NCc1ccco1	10.3%	
CC1CN(C(=O)c2ccccc2NS(=O)(=O)c2cccc([N+](=O)[O-])c2)CC(C)O1 (stereo not given)	-3.65%	
CCOC(=O)CNC(=O)c1cc2c(=O)n3cccc(C)c3nc2s1	-15.6%	
O=C(O)CC(CC(=O)N1CCOCC1)c1ccccc1 (stereo not given)	3.43%	
Cc1cccc(C(=O)c2cccc(C)c2)c1	-27.9%	
